This is part of a sample that, as a whole, favours compounds with a hit. Of some 79,000 tested, about 15% had one in any assay. Rule as the data show it: active = growth inhibition above about 70%; inactive = the rest.
Legend:
[1] = NCI Yeast Anticancer Drug Screen. Data for the rad50 strain (AID 155);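 also: 0% = growth of vehicle-only cultures of the same strain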; details: S. cerevisiae rad50 strain growth inhibition; at 50.0 µM; hits give high values
Summary of the method: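 Inhibition values express reduced yeast growth in compound-treated cultures relative to vehicle-treated controls.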

[2] = NCI Yeast Anticancer Drug Screen. Data for the mec2-1 strain (AID 157); details: S. cerevisiae mec2-1 strain, at 50.0 µM, hits give high values
Summary of the method: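 Each compound was tested on mec2-1 yeast, a strain altered in DNA damage repair or cell cycle control. Growth inhibition is reported relative to vehicle.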

[3] = NCI Yeast Anticancer Drug Screen. Data for the sgs1 mgt1 strain (AID 161);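 also: 0% = growth of cultures given vehicle only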; details: S. cerevisiae sgs1 mgt1 strain, at 50.0 µM, hits give high values
Summary of the method: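 Inhibition of yeast growth, normalised to vehicle-treated controls, is reported for a strain bearing genetic alterations in DNA damage repair.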

[4] = NCI Yeast Anticancer Drug Screen. Data for the cln2 rad14 strain (AID 165);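 also: 0% = growth equal to vehicle treated cultures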; details: S. cerevisiae cln2 rad14 strain, at 50.0 µM, hits give high values
Summary of the method: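 Test compounds were added to cln2 rad14 yeast cultures; inhibition of growth was then determined by comparison with vehicle treatment.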

[5] = NCI Yeast Anticancer Drug Screen. Data for the bub3 strain (AID 167); details: S. cerevisiae bub3 mutant strain, at 50.0 µM, hits give high values
Summary of the method: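 Steps: expose the mutant yeast strain to compound; grow alongside vehicle-treated cultures; measure growth; express inhibition against the vehicle cultures.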

[6] = NCI Yeast Anticancer Drug Screen. Data for the mlh1 rad18 strain (AID 175); details: S. cerevisiae mlh1 rad18 strain growth inhibition; at 50.0 µM; hits give high values
Summary of the method: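 Inhibition values reflect reduced growth of mutant yeast versus vehicle-treated controls following compound exposure; the mutations affect DNA damage repair.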

Measured: growth inhibition

CCOc1ccc(C(C)c2cc3c(cc2OC)OCO3)cc1 (stereo not given)
inactive: [1] 20.7% | [2] 2.3% | [3] 20.8% | [4] -1.55% | [5] 27.5% | [6] 11.8%

C=CC1(C)CCC2C(=CCC3C2(C)CC(O)C(O)C3(C)COC2OC(C(=O)O)C(O)C(O)C2O)C1 (stereo not given) (tested in a mixture with another compound)
inactive: [1] 16.1% | [2] -3.55% | [3] -6.9% | [4] 18.3% | [5] 4.95% | [6] -67.3%

CCCN(CCC)CCc1cc(C(C)=O)n(S(=O)(=O)c2ccc(C)cc2)c1
inactive: [1] -10.2% | [2] -17.8% | [3] 0.3% | [4] 19.6% | [5] -7.35% | [6] 21.4%

Nc1ccc(Sc2nnc(N)s2)cc1
inactive: [1] -26% | [2] -16.6% | [3] -53.1% | [4] 6.8% | [5] -31.4% | [6] -47.5%

C=C(C)CNC(C)=O
inactive: [1] -7.75% | [2] 3% | [3] 0% | [4] 0% | [5] 3.4% | [6] 1.95%

COc1nc2c(c(=O)n1C)N(C(C)=O)C1C(N2)OCC(OC(C)=O)C1OC(C)=O (stereo not given)
inactive: [1] -13.4% | [2] 8.65% | [3] -2.55% | [4] 5.45% | [5] -7.6% | [6] -32.1%

O=CC(=O)c1ccc(Cl)cc1
inactive: [1] 1.9% | [2] 5.5% | [3] 8.4% | [4] 31.1% | [5] -9.5% | [6] 14.8%

CCCCCCCCCC1(C(=O)OCC)OC1(C)C (stereo not given)
inactive: [1] 8.55% | [2] -15.8% | [3] 5.75% | [4] 10.5% | [5] 15.2% | [6] -11.8%

O=C(N/N=C\c1cccc2c([N+](=O)[O-])cccc12)Nc1ccccc1
inactive: [1] -30.6% | [2] -0.45% | [3] -21.9% | [4] 2.6% | [5] -16.6% | [6] -31.6%

CC(=O)c1c(C)cc2cccc(OC3OC(CO)C(O)C(O)C3O)c2c1O (stereo not given) (tested in a mixture with another compound)
inactive: [1] 9.1% | [2] 8.2% | [3] -18.6% | [4] 0% | [5] -7.25% | [6] -56.3%

NC(CC(=O)Nc1ccc(Cl)cc1)=Nc1ccccc1
inactive: [1] -28.6% | [2] -12.9% | [3] -11.2% | [4] -10.3% | [5] -14.4% | [6] -18.9%

COC(=O)C(=O)c1c(C(=O)OC)nc2nnc(N)n2c1-c1ccc(Cl)c(Cl)c1
inactive: [1] 1.7% | [2] -2.8% | [3] -4.9% | [4] -29.9% | [5] 16.1% | [6] -7.55%

NC(C(=O)O)C1C=CCCC1 (stereo not given)
inactive: [1] -25.4% | [2] -3.4% | [3] -30.8% | [4] -57.3% | [5] -27.2% | [6] 6.85%

CCCCCCC(C(=O)OCC)(C(=O)OCC)c1ccccc1
inactive: [1] -10.8% | [2] -16.1% | [3] 1.15% | [4] -31.1% | [5] 37.9% | [6] -6.2%

COc1cc2c(cc1O)C1Cc3cc(O)c(OC)cc3C(C2)N1C (stereo not given)
inactive: [1] -29.8% | [2] -12.7% | [3] -30.2% | [4] 3.1% | [5] -25.6% | [6] -22.1%

CC(=O)Oc1ccc2c(-c3ccccc3)c(Oc3ccc(Cl)cc3)c(=O)oc2c1
inactive: [1] -4.2% | [2] -5.05% | [3] -3.7% | [4] -16.1% | [5] 3.3% | [6] 4.35%

O=C(C[n+]1csc2ccccc21)c1ccc(I)cc1
inactive: [1] -15.3% | [2] -0.65% | [3] -9.15% | [4] -12.8% | [5] -4.8% | [6] 20.4%

CN(C)CCNC(=O)c1nc([N+](=O)[O-])cn1C
inactive: [1] 31.9% | [2] 3.55% | [3] -2.25% | [4] 7.35% | [5] 20.4% | [6] -69.2%

CC(=O)C1CC2CCC1C2 (stereo not given)
inactive: [1] 10.4% | [2] 12.8% | [3] -8.7% | [4] -12.4% | [5] 1.25% | [6] 7.9%

CCC1C2C=CC(CC2)N1S(=O)(=O)c1ccc(C)cc1 (stereo not given)
inactive: [1] -0.7% | [2] -9.1% | [3] 10.8% | [4] 30% | [5] 13.2% | [6] -6.05%

Reference: PubChem BioAssay (NCI)
